± gives the standard deviation.
Key:
Conditions in all cases: modulator concentration 10 µM
[1] = system: RAW-Dual (murine macrophage reporter line); assay: NF-kB reporter (SEAP) activity fold change vs agonist alone; higher = enhanced NF-kB activity
Method in brief: (§1)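 RAW-Dual murine macrophage reporter cells were seeded at 50 000 per well in 384-well plates and pre-incubated 1 hour at 37 °C with compound pin-transferred to 10 μM final. After 1 hour, a PRR agonist was added and cells incubated overnight. Supernatant NF-κB (SEAP, QUANTI-Blue, 620 nm absorbance) and IRF (Lucia luciferase, QUANTI-Luc, luminescence) signals were divided by the mean agonist-only control on the same plate to give fold change. Two replicate plates were averaged, with errors by propagation.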

[2] = system: RAW-Dual (murine macrophage reporter line); assay: IRF reporter (Lucia luciferase) activity fold change vs agonist alone; higher = enhanced IRF activity
Method in brief: as §1

[3] = system: RAW-Dual (murine macrophage reporter line); assay: viability score (confluency relative to resting cells, overnight) (fraction); higher = more viable, active = viable (0.7 or more)
Method in brief: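 Compound was added at a final 10 μM to RAW-Dual macrophages in 384-well plates and left overnight. Confluency was imaged with IncuCyte, and two masks were generated in IncuCyte software over all imaged wells. Each viability score is confluency relative to resting cells, and a compound met the cutoff only when both masks were above 70% of resting cells.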

[4] = agonist: CpG ODN 1826 0.5 ug/mL

SMILES | NF-kB reporter [1, 4] | NF-kB reporter ([1]; agonist: LPS 0.1 ug/mL) | NF-kB reporter ([1]; agonist: MPLA […]) | IRF reporter ([2]; agonist: 3'3'-cGAMP 10 ug/mL) | IRF reporter ([2]; agonist: LPS 0.1 ug/mL) | IRF reporter ([2]; agonist: MPLA […]) | viability score [3]
COc1ccc(-c2[nH]c3ccccc3c2SCCNC(=O)c2ccccc2)cc1 | 1.12 ± 0.086 | 1.19 ± 0.072 | 1.29 ± 0.11 | 0.832 ± 0.035 | 1.42 ± 0.14 | 1.17 ± 0.12 | 0.966 (active)
CCN(CC)CC#CCOC(=O)C(O)(c1ccccc1)C1CCCCC1.Cl (stereo unspecified) | 0.873 ± 0.057 | 1.01 ± 0.11 | 1.05 ± 0.084 | 0.998 ± 0.047 | 1.12 ± 0.2 | 1.19 ± 0.29 | 1.02 (active)
Cc1ccc(N2C(=O)C(=CC3CC=CCC3)SC2=S)cc1 (stereo unspecified) | 0.652 ± 0.054 | 0.835 ± 0.039 | 0.817 ± 0.076 | 0.397 ± 0.022 | 1.04 ± 0.075 | 0.963 ± 0.1 | 0.973 (active)
Cl.Nc1c2c(nc3ccccc13)CCCC2 | 0.172 ± 0.048 | 0.751 ± 0.041 | 0.918 ± 0.06 | 0.616 ± 0.024 | 0.806 ± 0.25 | 0.837 ± 0.12 | 0.995 (active)
NS(=O)(=O)c1ccc2c(c1)CCCC2 | 0.512 ± 0.11 | 0.806 ± 0.22 | 0.661 ± 0.15 | 0.932 ± 0.057 | 0.925 ± 0.073 | 0.957 ± 0.3 | 0.863 (active)
CC(=O)c1ccc(NC(=O)c2ccccc2C(=O)O)cc1 | 1.27 ± 0.12 | 1.14 ± 0.1 | 1.08 ± 0.12 | 0.903 ± 0.11 | 1.14 ± 0.13 | 1.31 ± 0.29 | 1 (active)
CCOC(=O)C1=C(C)OC(N)=C(C#N)C1c1cc(C)c(OC)cc1C (stereo unspecified) | 0.925 ± 0.073 | 1.01 ± 0.11 | 0.898 ± 0.056 | 0.66 ± 0.11 | 0.987 ± 0.089 | 0.935 ± 0.17 | 1 (active)
CC(=O)c1c(C)c2cnc(Nc3ccc(N4CCNCC4)cn3)nc2n(C2CCCC2)c1=O.Cl | 1.27 ± 0.47 | 1.14 ± 0.064 | 1.22 ± 0.1 | 0.363 ± 0.014 | 0.898 ± 0.16 | 0.966 ± 0.16 | 0.982 (active)
O=c1cccnn1CC1CN(c2ncc(Br)cn2)C1 | 1.04 ± 0.32 | 1.08 ± 0.072 | 1.07 ± 0.096 | 0.964 ± 0.044 | 0.966 ± 0.17 | 1.05 ± 0.23 | 1 (active)
O=c1oc2ccccc2c(O)c1Cc1c(O)c2ccccc2oc1=O | 1.06 ± 0.089 | 0.972 ± 0.061 | 1.03 ± 0.051 | 1.06 ± 0.12 | 0.916 ± 0.048 | 0.844 ± 0.07 | 0.997 (active)
COc1ccc(C2CNC(=O)C2)cc1OC1CCCC1 (stereo unspecified) | 2.76 ± 0.37 | 2.2 ± 0.43 | 1.63 ± 0.1 | 0.942 ± 0.03 | 0.963 ± 0.18 | 1.17 ± 0.089 | 0.973 (active)
Cc1cc(C(=O)NNCc2ccccc2)no1 [Prestw-795] | 1.09 ± 0.18 | 1.18 ± 0.11 | 0.992 ± 0.076 | 0.958 ± 0.026 | 1.06 ± 0.24 | 1.29 ± 0.14 | 0.997 (active)
O=C(NCC1(O)Cc2ccccc2C1)c1cccc(Br)c1 | 1.09 ± 0.055 | 1.02 ± 0.093 | 1.03 ± 0.15 | 1.05 ± 0.069 | 1.2 ± 0.11 | 1.32 ± 0.1 | 0.677 (inactive)
Cc1cc(O)c2c(c1)C(=O)c1cccc(O)c1C2=O | 0.969 ± 0.08 | 1.08 ± 0.1 | 1.1 ± 0.024 | 0.894 ± 0.08 | 0.973 ± 0.1 | 0.953 ± 0.11 | 0.986 (active)
O=C1C(=Cc2ccncc2)CCC1=Cc1ccncc1 | 1.03 ± 0.082 | 0.928 ± 0.08 | 0.971 ± 0.12 | 0.993 ± 0.045 | 1.21 ± 0.17 | 1.28 ± 0.27 | 1.01 (active)
OC(c1cc(C(F)(F)F)nc2c(C(F)(F)F)cccc12)C1CCCCN1 (stereo unspecified) [Prestw-126] | 0.781 ± 0.051 | 0.973 ± 0.1 | 0.887 ± 0.059 | 1.13 ± 0.076 | 2.89 ± 0.33 | 1.75 ± 0.16 | 0.0879 (inactive)
O=C(Nc1nccs1)c1ccc2c(c1)C(=O)N(CC1CCCO1)C2=O (stereo unspecified) | 1.12 ± 0.11 | 0.919 ± 0.088 | 0.975 ± 0.028 | 0.997 ± 0.037 | 1.04 ± 0.054 | 1.14 ± 0.13 | 0.997 (active)
c1ccc(OCc2nnc(-c3ccccc3)o2)cc1 | 1.15 ± 0.1 | 1.19 ± 0.09 | 1.14 ± 0.037 | 0.87 ± 0.078 | 0.937 ± 0.044 | 0.973 ± 0.076 | 0.999 (active)

— the supplement of paper PMC10646978
